Assay results published in PubChem BioAssay (NCI).
About 83,000 compounds went through this panel and 20% of them were active in at least one assay; those are over-represented in the sample as a whole.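 Each cell line was grown in a 96-well plate and treated with one concentration of compound for 48 hours. Values below 10 were considered active.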 A number with no mark means an inactive call. Calls of active or inactive are those of the source.

Tested on: CAKI-1 renal
Assay: NCI-60 one-dose screen, 48 h (100 = growth as untreated, 0 = no growth, -100 = all killed)
Details: 10 µM unless noted

| Compound | growth |
| --- | --- |
| COc1ccc(C=Nc2c(C(=O)Nc3cccc(Cl)c3C)sc3nc(C)c(C(=O)/C=C/c4ccc(OC)cc4)cc23)cc1 | 24% |
| CCOC(=O)CNC1=C(Cl)C(=O)N(Cc2ccc(Cl)cc2)C1=O | 95.4% |
| COc1ccc(/C=C(\C(=O)NCc2cccnc2)S(=O)(=O)c2ccccc2)cc1OC | 36.1% |
| COc1cc2c(c(OC)c1OC)CCC(c1cccc(C(=O)Nc3ccc(Br)cc3)c1)O2 (stereo not given) | 73.6% |
| Nc1cc(-c2ccc(Cl)cc2)nn1-c1nnc(/C=C/c2ccco2)c(=O)[nH]1 | 1.03% (active) |
| N#C/C(=C\c1ccc(-c2cccc(Cl)c2)o1)C(=O)Nc1ncc(Cc2ccc(Cl)cc2)s1 | 51.6% |
| CCOC(=O)c1c(C)nc2c(c1N)C(=O)C(=O)N2Cc1ccc(OC)cc1 | 83.3% |
| c1csc(-c2cn3nc(-c4c[nH]c5ccccc45)sc3n2)c1 | 29.8% |
| FC(F)(F)c1[nH]ncc1-c1nc2ccc3[nH]ncc3c2c2c1CCCC2 | 9.85% (active) |
| COc1cc(-c2nccc3[nH]c(-c4cccc5[nH]ccc45)nc23)cc(OC)c1OC | 31.4% |
| COc1ccc2[nH]cc(-c3nonc3-c3c[nH]c4ccc(Br)cc34)c2c1 | 24.8% |
| CC(=O)c1c(Nc2cccc(F)c2)[nH]c2c(Cl)cc(Cl)c(Cl)c2c1=O | -5.89% (active) |
| CCOC(=O)NC(=S)n1oc(=O)c2ccccc21 | 90.4% |
| O=S(Nc1ccccc1)c1ccc(Cl)cc1 (stereo not given) | 95.5% |
| Nc1c(Br)cc2c(c1Br)Cc1cc([N+](=O)[O-])ccc1-2 | 98% |
| CCCN(CCSSCCNc1nc(N(C)O)nc(N(C)O)n1)c1nc(N(C)O)nc(N(C)O)n1 | 31.9% |
| COC(=O)c1sccc1-c1cc(O)c(C(=O)Nc2ccccc2)s1 | 86.4% |
| N#Cc1c(-c2ccc(Cl)cc2)nc(NN=Cc2ccc[nH]2)nc1N1CCOCC1 | 63.2% |
| Clc1ccc(-c2nc(C(Cl)Cl)nc3cc(-c4ccccc4)nn23)cc1 | -15.8% (active) |
| C/C(=N\Nc1ccccc1)c1ccc(NC2=CC(=O)c3ccccc3C2=O)cc1 | 43.8% |

| Compound | growth |
| --- | --- |
| COc1ccc(/C=C(/C(=O)N2CCNCC2)c2cc(OC)c(OC)c(OC)c2)cc1O | 93.1% |
| CCN(CC)CCCC(Cc1ccccc1)Nc1c2ccc(Cl)cc2nc2ccc(OC)cc12 (stereo not given) | 32.6% |
| Fc1ccc2[nH]cc(-c3nc(-c4c[nH]c5c(Cl)nccc45)cs3)c2c1 | 49.2% |
| Fc1ccc(/C=C/[C@@H]2C[C@@H](F)CCO2)cc1 | 86.8% |
| Cc1ccccc1N1CCN(C(=S)c2ccccc2)CC1 | 75.3% |
| N#Cc1ccc(/C=C/c2cn(-c3ccccc3)nc2-c2cccc([N+](=O)[O-])c2)cc1 | 71.1% |
| Cc1[nH]c(C(=O)Nc2ccccc2OC2CCN(CCN3CCOCC3)CC2)c(Cl)c1Cl | 84% |
| COc1ccc(C(O)c2cc3c(N)c(C(=O)Nc4cccc5ccccc45)sc3nc2C)cc1 (stereo not given) | 15.5% |
| Cc1ccc(C(=O)c2ccc(CC(=O)N/N=C/c3cccc(O)c3O)n2C)cc1 | 37.3% |
| CCC(C)(C)c1ccc(Nc2ccc(Nc3ccc(C(C)(C)CC)cc3)cc2)cc1 | 71% |
| O=C(Nc1ccc(Nc2ccncc2)cc1)c1ccc(Nc2ccnc3ccc([N+](=O)[O-])cc23)cc1 | 105% |
| CCCCNC(=O)c1ccc2c(c1)nc(-c1ccccc1)n2C1CCCCC1 | 109% |
| Cc1ccc(NC(=O)c2cc3ccccc3cc2O)c(C)c1 | 66.5% |
| CCOC(=O)C(CCN(C)C)c1ccccc1 (stereo not given) | 94.5% |
| CC(O)Cc1c[nH]c(=O)[nH]c1=O (stereo not given) | 99.6% |
| COCCn1cc(-c2nc(-c3c[nH]c4ncccc34)cs2)c2ccccc21 | 62.7% |
| CC1SC(c2ccccc2O)N(NC(=O)CCC(=O)c2nc3ncccc3[nH]2)C1=O (stereo not given) | 80.3% |
| COC12C=C/C(=C(/C(=O)OCCSc3ccnn3C)C(=O)CCCCCCCCC3(OC)C=C/C(=C(/C(=O)OCCSc4ccnn4C)C(=O)CCCCCCCC1)O3)O2 | 26.6% |
| COC1C(O)CC(OC2CC(OC3CC(O[C@@H]4C(=O)c5c(cc6cc(OC7CC(OC8CC(O)C(O)C(C)O8)C(O)C(C)O7)c(C)c(O)c6c5O)CC4[C@H](OC)[C@@H](O)C(C)=O)OC(C)C3O)OC(C)C2O)OC1C (stereo not given in full) | 29.3% |
| CNC(=O)c1cc(Oc2ccc3c(c2)sc2nc(-c4ccc(NC(=O)[C@@H](NC(=O)OC)C(C)C)cc4)cn23)ccn1 | 77.1% |
